# From PubChem
# G9a block = qHTS Assay for Inhibitors of Histone Lysine Methyltransferase G9a; Histone-lysine N-methyltransferase EHMT2 (Homo sapiens), Q96KQ7; G9a H3K9 monomethylation, AlphaScreen, 2 h; Potency, µM (highest dose often 102 µM), most hits filed as inhibitors; actives 8.8% (n = 350,000); further: nearly all actives have a fitted effect of over 75% in size
# Target sequence (Q96KQ7 913-1193 limits assumed): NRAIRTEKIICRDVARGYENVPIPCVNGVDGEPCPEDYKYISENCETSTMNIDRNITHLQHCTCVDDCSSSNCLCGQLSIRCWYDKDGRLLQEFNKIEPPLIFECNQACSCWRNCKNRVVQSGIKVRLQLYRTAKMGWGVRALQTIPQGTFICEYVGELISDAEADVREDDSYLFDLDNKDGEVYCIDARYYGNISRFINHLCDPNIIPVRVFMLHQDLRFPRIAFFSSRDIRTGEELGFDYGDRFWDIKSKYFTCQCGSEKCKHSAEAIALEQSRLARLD
#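 Methyltransferase reactions run at room temperature for 2 h (20 nM enzyme, 500 nM biotin-H3K9 peptide, 20 uM SAM) after a 15 min compound preincubation; product detected by AlphaScreen beads and anti-H3K9me1 antibody.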
# FBPA coupling cs = qHTS Assay for Inhibitors of Fructose-1,6-bisphosphate Aldolase from Giardia Lamblia: Coupling assay counterscreen; coupling enzyme system counterscreen, AmpLite Red fluorescence; actives 0.67% (n = 290,000); AID 2472, 2010; activity change, negative = inhibition, % at 58.2 µM, hits read low; in the data active means activity change below about -30%
#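 Activity here indicates interference with the coupling reaction, not aldolase inhibition. Compounds at 57.5 uM final met coupling enzymes for 10 min at RT; substrate and AmpLite Red detection followed, with a 525/598 nm fluorescence read after 20 min.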
# Tau fluor cs = Counterscreen qHTS for Inhibitors of Tau Fibril Formation, Fluorescence Polarization; tau K18 P301L Alexa594 fluorescence, heparin fibrillization; Potency, µM (titrated, usually from 57.7 µM); actives 0.93% (n = 280,000); further: nearly all actives have a fitted effect of over 55% in size
#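 Human tau K18 P301L (15 uM unlabeled, 0.24 uM Alexa 594-labeled) in 100 mM sodium acetate pH 7 with 20 uM heparin, 6 hr at 37 C. ThT 30 uM added, 1 hr ambient; Alexa 594 FP and total fluorescence read at 555/632 nm.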
# Tau ThT inhib = qHTS for Inhibitors of Tau Fibril Formation, Thioflavin T Binding; Potency, µM (top dose mostly 57.4 µM), usual class: inhibitors; Microtubule-associated protein tau (Homo sapiens), P10636; actives 2.1% (n = 270,000); recombinant tau K18 P301L (four-repeat tau fragment), heparin-induced fibrillization, ThT fluorescence; AID 1460, 2008; further: nearly all actives have a fitted effect of over 55% in size
# Target sequence (P10636 561-689 P618L limits assumed): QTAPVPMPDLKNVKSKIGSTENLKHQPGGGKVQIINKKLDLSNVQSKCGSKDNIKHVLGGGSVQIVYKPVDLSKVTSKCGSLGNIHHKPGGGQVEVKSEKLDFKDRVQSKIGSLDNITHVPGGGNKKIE
#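 K18 P301L tau (15 uM + 0.24 uM Alexa 594-tagged), heparin 20 uM, NaOAc pH 7, 6 h 37 C; ThT 30 uM, 1 h RT, ex 450/em 510 nm.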
# Tau FP inhib = qHTS for Inhibitors of Tau Fibril Formation, Fluorescence Polarization. Microtubule-associated protein tau (Homo sapiens), P10636. K18 P301L tau heparin fibrillization, Alexa594 FP, 6 h. Potency, µM (titrated, usually from 57.7 µM), actives largely listed as inhibitors. actives 0.39% (n = 280,000). AID 1468, 2008; further: nearly all actives have a fitted effect of over 55% in size
#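 Recombinant K18 P301L […], labeled with Alexa 594 at 0.24 uM over 15 uM unlabeled; heparin inducer 20 uM final; 37 C, 6 hr; FP endpoint.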
# Sfp PPTase inh = qHTS Assay for Inhibitors of Bacillus subtilis Sfp phosphopantetheinyl transferase (PPTase); Potency, µM, actives largely listed as inhibitors; 4'-phosphopantetheinyl transferase ffp (Bacillus subtilis), Q9F4F7; AID 1490, 2009; Biochemical Sfp PPTase activity, qHTS; actives 3.5% (n = 310,000);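 further: the enzyme is Sfp with the accession as filed and its product quenches rhodamine fluorescence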
#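 Sfp 15 nM + cpd, 15 min RT; start w/ rhodamine-CoA 5 uM, BHQ-2-YbbR 12.5 uM (final); 50 mM Hepes pH 7.6, 10 mM MgCl2, 0.01% NP-40, 0.01% BSA; read 525/598 nm at 0 and 30 min.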
# Hits are given with their value; - = inactive; ? = inconclusive; . = no result shown; ! = a repeat was not active; [ ] = dose if it differs, or a comment. A selection: hits, their analogues and other compounds. The true share with any hit is near 11%. Unless noted, the call rests on the fitted dose curve; in most records, active means well fitted curve in the direction sought with a large enough effect; inconclusive means small, poorly fitted or top-dose-only effect, or another doubt; inactive means no such curve, though single readings can be large; an effect the other way counts as inactive or inconclusive.
SMILES,G9a block,FBPA coupling cs,Tau fluor cs,Tau ThT inhib,Tau FP inhib,Sfp PPTase inh
CCc1nnc(N/N=C/c2cc(C)c(C)cc2C)n1N,79µM,-,.,.,.,-
COc1ccc(N2CCN(C(=O)CCC(=O)N3CCOc4ccc(C)cc43)CC2)cc1,.,-,.,.,.,-
CCn1c(SCC(=O)Nc2ccccc2C(=O)OC)nc2c1c(=O)n(C)c(=O)n2C,28µM,-,-,-,-,-
Cc1ccc(NC(=S)NC(NC(=O)c2ccccc2C)C(Cl)(Cl)Cl)c(C)c1 (centres undefined),?,-,?,-,-,-
CCn1c(=S)sc2c(=O)n(CC(=O)NCCCc3ccccc3)c(C)nc21,?,-,.,.,.,-
C#CCn1c(=NC(=O)CN2C(=O)CCC2=O)sc2cccc(OC)c21,-,-,-,-,-,-
CCC1C(=O)CC2CCN3C(=O)CCC1C23 (centres undefined),.,-,.,.,.,-
CC1c2cccn2CCN1S(=O)(=O)c1ccccc1 (centres undefined),-[2.33 µM],.,.,.,.,.
CCOC(=O)c1c(-c2ccc(-c3ccccc3)cc2)csc1NC(=O)C1C2CCC(O2)C1C(=O)O (centres undefined),.,-,-,?,?,50µM
O=C(O)COc1ccc(/C=C/c2nc3ccc([N+](=O)[O-])cc3s2)cc1,-,-,-,2µM,-,-
COc1ccc(C(=O)NCCCCCC(=O)N/N=C/c2ccco2)cc1OC,-,-,-,-,-,-
Cc1cc(C)nc(SCCN(C)C)n1,.,-,-,-,-,-
Cc1c(C)n(C)c2ccc(C(=O)N3CCN(c4ccccc4)CC3)cc12,45µM,-,-,?,-,-
O=S(=O)(NCCc1ccc(Cl)cc1)c1ccc(N2CCCCS2(=O)=O)cc1,-[12.7 µM],.,-,-,-,.
Cc1cc(C#N)c(C)n1-c1cc(S(=O)(=O)N2CCOCC2)ccc1N1CCCC1,6.3µM,-,-,-,-,40µM
CCC(C)(C)NC(=O)C(c1cccc(OC)c1OC)N(C(=O)CCC(=O)Nc1cc(C)on1)C(C)C (centres undefined),-,-,.,.,.,-
CCOc1ccc(NC(=S)NC(=O)c2cccnc2)c([N+](=O)[O-])c1,?,-,.,.,.,-
Cc1cccc(NC(=O)CN2c3ccccc3S(=O)(=O)c3ccccc32)c1C,-,.,-,-,-,.
CCOC(=O)c1c(C)[nH]c(C)c1S(=O)(=O)N(C)CC(=O)Nc1ccc(C)cc1Br,-,.,-,-,-,.
CC1(C)Cc2c(c(N3CCOCC3)nc3sc(C(=O)Nc4ccc(Cl)cc4)c(N)c23)CO1,10µM!,-,-,-,-,32µM
CC1Cc2ccccc2N1S(=O)(=O)c1nnc(NC(=O)c2ccccc2Br)s1 (centres undefined),-,.,?,13µM,-,.
CCOC(=O)C1CCCN(Cc2cccc(Oc3ccccc3)c2)C1 (centres undefined),79µM,-,.,.,.,-
Cc1ccc(/C=N/n2c(-c3ccc(Cl)cc3)n[nH]c2=S)o1,.,-,-,-,-,-
COC(=O)c1[nH]c(C)c(/C(O)=C2\C(=O)C(=O)N(CCN3CCOCC3)C2c2ccco2)c1C (centres undefined),50.1µM,-,-,-,-,-
Cc1ccn2c(-c3n[nH]c(=S)n3C)c(C)nc2c1,8.91µM,-,-,-,-,?
SMILES,G9a block,FBPA coupling cs,Tau fluor cs,Tau ThT inhib,Tau FP inhib,Sfp PPTase inh
COc1ccc(-c2cc(C(F)(F)F)nc(SCC(=O)Nc3sc4c(c3C#N)CCC4)n2)cc1,11µM,-,?,-,?,-
CCCCN(CC)CCCNC(=O)c1c(C)oc2ncnc(N3CCOCC3)c12,-,.,-,-,-,.
Cn1c(SCc2ccccc2Cl)nc2c([nH]c3ccccc32)c1=O,-,.,-,-,?,.
Cc1cc(OCC(O)CN2CCN(C)CC2)ccc1C(C)C (centres undefined),89µM,-,-,-,-,-
O=C(CSc1ccc2ccccc2c1)NCCc1ccc(O)c(O)c1,2.5µM,-,-,?,-,25µM
O=C(c1ccc(N2CCOCC2)c([N+](=O)[O-])c1)N1CCCC(C(F)(F)F)C1 (centres undefined),-,.,.,.,.,.
COc1cc(OC)cc(-c2nc3n(n2)C(c2ccccc2)C(C(N)=O)=C(C)N3)c1 (centres undefined),-,.,-,-,-,.
O=C(CCn1c(=O)c2sccc2n(Cc2ccccc2F)c1=O)NCc1ccc2c(c1)OCO2,-,.,-,-,-,.
CCc1ccccc1NS(=O)(=O)c1ccc2c(c1)CC(=O)N2,-,.,-,-,-,.
CSc1cccc(NC(=O)C2C3C=CC4(O3)C2C(=O)N(CCCN2CCOCC2)C4C(=O)NC2CCCCC2)c1 (centres undefined),45µM,-,.,.,.,-
Cc1cc(C)n(-c2nnc(Nc3ccc(C)c(Cl)c3)c3ccccc23)n1,-,.,?,-,-,.
Cn1c(NC(=O)/C=C\c2ccccc2)cc(=O)n(C)c1=O,-,-,-,-,-,-
Cc1nc2ncccn2c1-c1csc(Nc2ccc(S(N)(=O)=O)cc2)n1,.,-,.,.,.,-
CCC(=O)n1nc(-c2ccco2)nc1N,45µM,-,-,-,-,-
CCc1ccc(-n2nnc(-c3nc(-c4cccs4)no3)c2N)cc1,-,.,-,-,-,.
COc1ccc(NC(=O)CN(C)C(=O)c2cc(-c3ccncc3)nc3ccccc23)cc1,-,.,.,.,.,-
CC1CCC2(CC1)NC(=S)N(C(C)(C)C)N2 (centres undefined),7.1µM,-,-,-,-,35µM
COc1nc(NCCc2ccc(OC)c(OC)c2)nc(Nc2ccccc2)n1,?,-,.,.,.,-
COc1cc(/C=C2\CCCc3c2nc2ccccc2c3C(=O)O)cc(Br)c1O,40µM,-,.,.,.,-
O=C(Nc1ccc(Cl)cc1)Nc1ccc(N2CCOCC2)cc1,-[12.7 µM],-,?,?,-,-
CC(Oc1ccc(F)cc1)C(=O)Nc1cc(-c2ccc(F)c(F)c2)no1 (centres undefined),-,.,-,-,?,.
Cc1ccc(-c2nc3sc(C(N)=O)c(N)c3c3c2CCCC3)cc1,-,-,-,-,-,40µM
COc1ccc(-c2nc(Cn3c(SCc4ccc(C)cc4)nc4cccnc43)c(C)o2)cc1OC,?,.,-,?,-,.
COc1ccc2c(c1)C1C=CCC1C(c1cc3c(cc1Br)OCO3)N2 (centres undefined),39.8µM,-,?,?,-,-
Nn1c(Nc2ccccc2)nc2sc3c(c2c1=O)CCC3,-[12.7 µM],-,28µM[quencher],20µM,-,-
Cc1ccc2nc3sc(C(=O)Nc4ccc(N5CCOCC5)cc4)c(N)c3cc2c1,-,-,?,2µM,-,-
O=C(NCC1CCCN1S(=O)(=O)c1ccccc1)C(=O)NC1CC1 (centres undefined),50.1µM,.,.,.,.,.
O=C1CC(Sc2nnnn2-c2ccccc2)C(=O)N1c1cccc(Cl)c1 (centres undefined),0.89µM,-,-,?,-,13µM
